Most compounds without a hit are left out; they make up all but 3.6% or so of the library.
NadD block: NadD (S. aureus) enzyme inhibition; purified NadD enzyme, colorimetric absorbance read-out; inhibition, % at 20 µM; 0.78% of 360,000 active; AID 602399; in the data active means inhibition above about 26%
Myeloid diff 2: promotes myeloid progenitor differentiation; ER-HoxA9 myeloid progenitors, lysozyme-GFP differentiation, flow cytometry; calls only at 10 µM; 1% of 360,000 active;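 active means normalized GFP-positive differentiation at or above the plate's own cutoff, the solvent-only control mean plus 3 SD; inconclusive means no clear call, values can overlap the other calls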;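 further: cells exposed to compound for four days before flow analysis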
FAS TE block: FAS thioesterase (human) inhibition | P49327 | recombinant FAS-TE, OMFH fluorogenic substrate, fluorescence endpoint | inhibition, % at 15 µM | 0.67% of 360,000 active;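 active means compounds whose normalised, plate-corrected inhibition of enzyme fluorescence in the single-dose primary screen is 50% or more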;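 further: 0% = DMSO with enzyme and 100% = substrate without enzyme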
CRFR2-BP antag: antagonists of CRF-binding protein/CRF-R2 receptor complex; HEK293 CRF-R2/CRF-BP, CRF-induced calcium fluorescence; inhibition, % at 11.8 µM; 0.59% of 350,000 active;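 active means inhibition of the ligand-induced calcium signal above about 50% at the single tested concentration, limit read from the data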
NRP1-CendR mod: NRP-1/CendR interaction modulation; O14786; FAM-RPARPAR peptide binding to NRP-1, fluorescence polarization; inhibition, % at 25 µM; 0.85% of 360,000 active; AID 602438;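 active means inhibition or corrected inhibition above about 18%, plus a signal ratio from 0.5 to 1.5, limit read from the data, passing the limit was not always enough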
Target sequence (O14786 whole entry, looked up): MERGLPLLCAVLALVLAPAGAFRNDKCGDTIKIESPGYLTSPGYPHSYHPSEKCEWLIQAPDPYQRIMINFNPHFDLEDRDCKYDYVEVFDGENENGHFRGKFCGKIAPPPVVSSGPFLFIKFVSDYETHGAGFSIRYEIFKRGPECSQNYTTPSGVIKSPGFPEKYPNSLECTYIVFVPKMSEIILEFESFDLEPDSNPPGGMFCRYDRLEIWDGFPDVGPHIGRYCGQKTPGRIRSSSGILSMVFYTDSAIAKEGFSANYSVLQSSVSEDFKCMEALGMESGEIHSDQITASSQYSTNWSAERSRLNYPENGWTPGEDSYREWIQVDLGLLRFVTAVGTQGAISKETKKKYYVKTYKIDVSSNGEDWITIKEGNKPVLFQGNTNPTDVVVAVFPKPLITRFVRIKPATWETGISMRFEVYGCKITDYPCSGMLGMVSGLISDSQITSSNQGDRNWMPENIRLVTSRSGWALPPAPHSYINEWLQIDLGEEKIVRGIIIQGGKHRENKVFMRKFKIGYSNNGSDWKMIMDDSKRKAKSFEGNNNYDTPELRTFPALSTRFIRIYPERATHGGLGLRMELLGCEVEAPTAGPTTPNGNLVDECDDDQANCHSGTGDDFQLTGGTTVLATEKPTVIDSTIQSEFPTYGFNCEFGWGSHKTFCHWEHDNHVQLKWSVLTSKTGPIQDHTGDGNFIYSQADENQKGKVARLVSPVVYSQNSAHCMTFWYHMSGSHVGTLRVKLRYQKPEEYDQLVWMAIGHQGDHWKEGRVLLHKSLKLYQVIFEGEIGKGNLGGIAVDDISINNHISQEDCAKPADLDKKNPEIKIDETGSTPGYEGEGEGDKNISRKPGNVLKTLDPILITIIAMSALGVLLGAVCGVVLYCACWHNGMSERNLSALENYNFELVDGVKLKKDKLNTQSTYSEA
An asterisk follows results filed as active.

What do the screens show for `CCc1cc(=O)n2[nH]c(C)c(-c3ccc(OC)cc3)c2n1`?
NadD block: 2; Myeloid diff 2: inactive; FAS TE block: -3; CRFR2-BP antag: 5; NRP1-CendR mod: 14

Results for CC(C)(C)OC(=O)Nc1ncnc2c1ncn2C1OC(CO)C2OC(C)(C)OC21 (stereo not drawn) ?
NadD block: 1; Myeloid diff 2: inactive; FAS TE block: -2; CRFR2-BP antag: 8; NRP1-CendR mod: -4

Results for Cc1cc(N)ccc1N1CCCC1 ?
NadD block: 70*; Myeloid diff 2: inactive; FAS TE block: -21; CRFR2-BP antag: -10; NRP1-CendR mod: 9

How did CN(C)c1ccc(/C=C2\SC(=O)N(CC(O)Cn3c4ccccc4c4ccccc43)C2=O)cc1 (stereo not drawn) do in these assays?
NadD block: 33*; Myeloid diff 2: inactive; FAS TE block: -4; CRFR2-BP antag: -103; NRP1-CendR mod: -37

Results for CCCc1ccc(C(=O)NC(=O)c2ccccc2O)cc1 ?
NadD block: 4; Myeloid diff 2: inactive; FAS TE block: -2; CRFR2-BP antag: 27; NRP1-CendR mod: -3

What do the screens show for `Cc1ccc(OCC(=O)Nc2ccc([N+](=O)[O-])cn2)cc1C`?
NadD block: -7; Myeloid diff 2: inactive; FAS TE block: 0; CRFR2-BP antag: 51*; NRP1-CendR mod: -1

How did CC1=C(C(=O)N2CCCCCC2)CC(CC(=O)NCc2cccs2)C(=O)N1Cc1ccccc1 (stereo not drawn) do in these assays?
NadD block: -5; Myeloid diff 2: inactive; FAS TE block: -4; NRP1-CendR mod: -1

Results for COc1ccc(Nc2nc(Cl)c(C=O)s2)cc1 ?
NadD block: -4; Myeloid diff 2: active; FAS TE block: -9; NRP1-CendR mod: -174

How did O=C(COC(=O)CC12CC3CC(CC(Br)(C3)C1)C2)NC(=O)NCc1ccco1 do in these assays?
NadD block: -3; Myeloid diff 2: inactive; FAS TE block: 26; CRFR2-BP antag: -15; NRP1-CendR mod: 0

What do the screens show for `CCn1c(C)cc(C(=O)COC(=O)CNC(=O)c2ccco2)c1C`?
NadD block: 3; Myeloid diff 2: inactive; FAS TE block: -4; CRFR2-BP antag: -27; NRP1-CendR mod: -3

What do the screens show for `C=CCNC(=S)NNC(=O)c1ccc(OCC)cc1`?
NadD block: -4; Myeloid diff 2: inactive; FAS TE block: -9; CRFR2-BP antag: 109*; NRP1-CendR mod: -7

What do the screens show for `COc1ccc(C(=O)N/N=C/c2sc(N3CCOCC3)nc2-c2ccccc2)cc1OC`?
NadD block: -1; Myeloid diff 2: inactive; FAS TE block: -1; CRFR2-BP antag: -3; NRP1-CendR mod: 9

How did O=C(NCC(=O)N(c1ccc(F)cc1)C(C(=O)NC1CCCC1)c1cccnc1)c1ccco1 (stereo not drawn) do in these assays?
NadD block: 6; Myeloid diff 2: inactive; FAS TE block: -5; CRFR2-BP antag: 16; NRP1-CendR mod: -4

What do the screens show for `COc1cc(C=O)cc(Cl)c1OC(=O)N1CCOCC1`?
NadD block: -3; Myeloid diff 2: inactive; FAS TE block: -1; CRFR2-BP antag: -11; NRP1-CendR mod: 7

How did COC(=O)[C@]12CCCCC=C1N(Cc1cccc3ccccc13)C(=O)[C@H](CC(=O)N1CCCCC1)C2 do in these assays?
NadD block: 9; Myeloid diff 2: inactive; FAS TE block: 10; NRP1-CendR mod: 5

How did Cc1cccc(/C=C2/S/C(=N/N=C3\CC4CCC3(C)C4(C)C)NC2=O)c1 (stereo not drawn) do in these assays?
NadD block: 13; Myeloid diff 2: inactive; FAS TE block: 18; CRFR2-BP antag: 50*; NRP1-CendR mod: 2

What do the screens show for `Cc1ccc2oc(=O)n(CCOc3ccccc3C)c2c1`?
NadD block: -8; Myeloid diff 2: inactive; FAS TE block: 29; CRFR2-BP antag: 15; NRP1-CendR mod: 38*

Results for CCN(CC)c1nc2ccccc2nc1C(C#N)C(=O)NCCCOC (stereo not drawn) ?
NadD block: -2; Myeloid diff 2: active; FAS TE block: 0; CRFR2-BP antag: -5; NRP1-CendR mod: -20

Results for CCOC(=O)C1=C(N)Oc2cc(O)ccc2C1c1cccc(Cl)c1 (stereo not drawn) ?
NadD block: -8; Myeloid diff 2: inactive; FAS TE block: 40; CRFR2-BP antag: 18; NRP1-CendR mod: 27*

What do the screens show for `Cn1ccsc1=NC(=O)c1ccc([N+](=O)[O-])o1`?
NadD block: -7; Myeloid diff 2: active; FAS TE block: 6; CRFR2-BP antag: 0; NRP1-CendR mod: 2

What do the screens show for `CC(=O)c1cn(CC(=O)NCC2CCCO2)c2ccccc12` (stereo not drawn)?
NadD block: -1; Myeloid diff 2: inactive; FAS TE block: -5; CRFR2-BP antag: 10; NRP1-CendR mod: 20*

What do the screens show for `CCN(c1ccc(N=Cc2c(O)n(Cc3ccc(OC)cc3)c(=O)c3ccccc23)cc1)C(C)C`?
NadD block: 5; Myeloid diff 2: active; FAS TE block: -135; CRFR2-BP antag: -99; NRP1-CendR mod: 133

What do the screens show for `Oc1cc(NCCN2CCOCC2)cc2cccnc12`?
NadD block: 4; Myeloid diff 2: inactive; FAS TE block: -2; CRFR2-BP antag: 1; NRP1-CendR mod: 29*

How did COc1ccc(NC(=O)CN2CCN(c3c(C)cc(C)cc3C)CC2)cc1 do in these assays?
NadD block: -10; Myeloid diff 2: inactive; FAS TE block: 26; CRFR2-BP antag: 7; NRP1-CendR mod: 37*

How did N#Cc1ccc(CN2C=NS(=O)(=O)c3ccccc32)cc1 do in these assays?
NadD block: -7; Myeloid diff 2: inactive; FAS TE block: -6; CRFR2-BP antag: -1; NRP1-CendR mod: 7

Results for COc1ccccc1C(=O)NC(=O)CSc1nncn1C ?
NadD block: 2; Myeloid diff 2: inactive; FAS TE block: -3; CRFR2-BP antag: 10; NRP1-CendR mod: 26*

Results for Cc1ccc(N=Nc2ccc(O)c(P(=O)(c3ccccc3)c3ccccc3)c2)cc1 ?
NadD block: 34*; Myeloid diff 2: inactive; FAS TE block: 8; CRFR2-BP antag: 108*; NRP1-CendR mod: -2

What do the screens show for `CCCN(C)C[C@H]1Oc2cc(C#Cc3ccc(F)cc3)ccc2S(=O)(=O)N([C@H](C)CO)C[C@@H]1C`?
NadD block: -2; Myeloid diff 2: inactive; FAS TE block: 9; CRFR2-BP antag: -10; NRP1-CendR mod: -5

What do the screens show for `Cc1cc2c(SCC(=O)Nc3cccc(O)c3)ncnc2s1`?
NadD block: 7; Myeloid diff 2: active; FAS TE block: -4; CRFR2-BP antag: -2; NRP1-CendR mod: -56

How did C[C@H](CO)N1C[C@H](C)[C@@H](CN(C)C(=O)Nc2ccc(C(F)(F)F)cc2)Oc2c(NC(=O)NC3CCCCC3)cccc2C1=O do in these assays?
NadD block: -2; Myeloid diff 2: inactive; FAS TE block: 47; CRFR2-BP antag: 5; NRP1-CendR mod: 8

Results for CCN(CC(=O)Nc1ccccc1OC)C(=O)CN1C(=O)NC(C)(c2ccc3ccccc3c2)C1=O (stereo not drawn) ?
NadD block: 0; Myeloid diff 2: inactive; FAS TE block: 2; CRFR2-BP antag: -1; NRP1-CendR mod: 2

Results for CCCN1CCCc2cc(CN)ccc21 ?
NadD block: -5; Myeloid diff 2: inactive; FAS TE block: -9; CRFR2-BP antag: 7; NRP1-CendR mod: 25*
